# Assay outcomes from PubChem BioAssay.
# In the library only some 5.7% were active in any assay of this set; here they are far more common.
# A549 viability: A549 cytotoxicity, counter-screen for Nrf2 inhibitors; hit rate 0.16% among 390,000; A549 ARE-Fluc cells, CellTiter-Fluor viability, 18-24 h; Potency, µM (top dose mostly 46 µM), without a hit: at the highest dose activity change, negative = cytotoxicity, usual class: inhibitors; further: potency means the concentration at half of the fitted maximal effect
#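 Cytotoxicity counterscreen: CellTiter-Fluor fluorescence was measured in A549 ARE_Fluc cells after 18-24 h of compound exposure in a concentration series. The subsequent BugLite luminescent read reports ARE-luciferase activity.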
# Nrf2 inh: blocks Nrf2 signaling. A549 ARE-Fluc reporter, luciferase luminescence, 18-24 h. AID 504444. Potency, µM (doses to about 46 µM), without a hit: at the highest dose activity change, negative = inhibition, hits mostly inhibitors. hit rate 2.1% among 360,000; further: potency means the concentration at half of the fitted maximal effect; nearly all actives have a fitted effect of over 60% in size
#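 Nrf2 function is reported as luminescence of an ARE-controlled luciferase in A549 cells. Compounds were tested at several concentrations, and a CellTiter-Fluor read on the same wells flagged cytotoxicity.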
# KB-V1 cytotox: kills drug-selected multidrug resistant KB-V1 cells. KB-V1 MDR cells viability, CellTiter-Glo, 72 h. Potency, µM (highest dose often 46.1 µM), hits mostly cytotoxic. hit rate 3.4% among 400,000; further: potency means the concentration at half of the fitted maximal effect; nearly all actives have a fitted effect of over 60% in size
#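 Compound-treated KB-V1 multidrug-resistant cells, 72 h, 37 degrees C; viability by CellTiter-Glo. Fitted qHTS curves give the values.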
# Giardia killer: kills Giardia lamblia. activity change, % at 7.66 µM, hits read low. Giardia lamblia trophozoite viability. hit rate 0.15% among 340,000. AID 540267; in the data active means activity change below about -80%; inconclusive means between about -30% and that limit;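 further: parasites exposed to compound for two days anaerobically before the ATP read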
#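 Trophozoite viability was measured as ATP-dependent luminescence, read 15-30 min after reagent addition. Before that, parasites at 100 cells/well were exposed to compounds for 48 h, anaerobically, at 37 deg C.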
# PI4K2A inh: blocks human PI4K2A kinase activity; AID 1346378; purified PI4K2A, ADP-Glo luminescence, 1 h; active compounds read low; hit rate 0.13% among 420,000; activity change, negative = inhibition, % at 76.9 µM; Q9BTU6; in the data active means activity change below about -50%; inconclusive means mostly about -30% to -49%;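 further: -100% = wells without enzyme as full effect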
# Target sequence (Q9BTU6 whole entry, looked up): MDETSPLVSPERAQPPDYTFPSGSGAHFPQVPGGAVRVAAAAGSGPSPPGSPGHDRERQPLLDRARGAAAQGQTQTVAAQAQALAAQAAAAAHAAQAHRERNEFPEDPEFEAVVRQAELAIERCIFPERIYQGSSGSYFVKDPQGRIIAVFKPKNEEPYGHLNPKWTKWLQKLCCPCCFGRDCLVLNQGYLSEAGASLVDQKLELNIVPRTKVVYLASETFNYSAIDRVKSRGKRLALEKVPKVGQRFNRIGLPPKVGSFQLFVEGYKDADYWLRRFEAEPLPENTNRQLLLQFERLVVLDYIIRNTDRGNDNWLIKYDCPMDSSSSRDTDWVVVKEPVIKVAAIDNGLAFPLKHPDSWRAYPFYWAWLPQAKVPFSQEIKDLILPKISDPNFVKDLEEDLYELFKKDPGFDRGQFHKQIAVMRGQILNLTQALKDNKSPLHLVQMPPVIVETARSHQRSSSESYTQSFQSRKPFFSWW
#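 In this quantitative HTS, ADP production by PI4K2A was quantified luminescently after 1 h at ambient temperature; 100 microM adenosine served as plate-quality control.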
# KB-3-1 cytotox: kills parental KB-3-1 adenocarcinoma cells; KB-3-1 viability, CellTiter-Glo ATP luminescence, 72 h; Potency, µM (doses to about 46.1 µM), hits mostly cytotoxic; hit rate 1.4% among 400,000; further: potency means the concentration at half of the fitted maximal effect; nearly all actives have a fitted effect of over 60% in size
#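 72 h, 37 °C compound treatment of KB-3-1 parental cells; CellTiter-Glo added, 10 min, luminescence read. Data corrected against DMSO-only plates and normalized before curve fitting.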
# * hit, by the source's call; i = inactive; ? = inconclusive; / = no result shown; ! = a repeat was not active. Unless noted, the call rests on the fitted dose curve; in most records, active means well fitted curve in the direction sought with a large enough effect; inconclusive means small, poorly fitted or top-dose-only effect, or another doubt; inactive means no such curve, though single readings can be large; an effect the other way counts as inactive or inconclusive. Unless noted, on the % scale 0 is the no-effect control and ±100 the full control effect.
SMILES,A549 viability,Nrf2 inh,KB-V1 cytotox,Giardia killer,PI4K2A inh,KB-3-1 cytotox
Cc1ccc(NC(=O)CN2C(=O)NC3(CCCCCCC3)C2=O)cc1C,-5%,-4%,23µM*,5,4,i
CC[C@H](C)Cc1cn([C@@H](CCCCNC(=O)OC(C)(C)C)C(=O)NCCCCCCCCCCC(=O)N2CCN(C(=O)OC(C)(C)C)CC2)nn1,?,10µM*,i,18,-2,i
COc1ccc(OC)c(C2=NS(=O)(=O)N(C)C(C(=O)Nc3ccc(F)cc3F)=C2)c1,?,15µM*!,13µM*!,-24,-2,i
CC(=O)/C(N)=N/Nc1cccc(Cl)c1,-3%,-3%,i,-6,2,i
Cc1ccc(CN2CCC(CNC(=O)Nc3ccc(C)c(C)c3)C2)cc1 (configuration not stated),-9%,14%,i,/,3,i
CCc1cc(=O)oc2cc3occ(C)c3cc12,0%,?,?,-8,4,i
CCOc1ccc(N(C(=O)/C=C/C(=O)Nc2cc(C)on2)C(C(=O)NC2CCCC2)c2ccccc2C)cc1 (configuration not stated),?,?,?,-4,-1,9.2µM*
CC1CN(CC(=O)Nc2cccc(C(=O)Nc3cccc(C(F)(F)F)c3)c2)CC(C)O1 (configuration not stated),-22%,16µM*,i,-8,4,i
O=c1[nH]c(NCc2ccco2)nnc1Cc1ccccc1Cl,-13%,-11%,?,-29,-24,5.8µM*
COc1ccccc1NC(=O)CSc1c2c(nc3ccccc13)CCC2,10%,1%,?,-17,-4,i
COc1cc(OC)c(NC(=O)C(CC(C)C)N2Cc3ccccc3C2=O)cc1Cl (configuration not stated),-12%,-5%,i,/,0,i
O=S(=O)(c1cccc(Br)c1)N1CCN(c2ncnc3scc(-c4ccccc4)c23)CC1,8%,-24%,?,-20,-2,i
O=C1C2CCCCN2C(=O)N1CCN1CCN(c2cccc(Cl)c2)CC1 (configuration not stated),-2%,6%,i,0,3,i
O=C(c1sc2ccccc2c1Cl)N(Cc1ccccc1Cl)C1CCS(=O)(=O)C1 (configuration not stated),-27%,?,8.2µM*,-5,1,?
CC(=O)c1ccc(-c2ccc([C@H]3[C@@H]4C=CCC[C@@]4(C)C(=O)N3Cc3ccccc3)c(F)c2)cc1,-28%,23µM*,?,-3,-2,?
CN(C)c1ccc(C(=C2C=CC(=[N+](C)C)C=C2)c2ccccc2)cc1,/,/,/,/,-10,/
CCCNC(=O)Cc1c(C)n(C(=O)c2ccc(Cl)cc2)c2ccc(OC)cc12,-20%,18µM*,i,28,-13,i
CCOc1c(OC)ccc2c3c(c(=O)oc12)CCCC3,-10%,/,8.2µM*,4,4,i
O=C1[C@@H](CCc2ccccc2)[C@@H]2c3ccccc3C=NN2[C@@H]2c3ccccc3C=NN12,/,/,/,/,0,/
CC(C)CC(=O)Nc1cccc(-c2nc3ccccc3[nH]2)c1,-1%,5%,i,21,-8,i
CCCCOC(=O)CC(CC(=O)OCCCC)(OC(C)=O)C(=O)OCCCC,/,/,/,/,-1,/
COc1ccc(NC(=O)Cn2cnc3c(nc4n3CCCCC4)c2=O)c(OC)c1,12%,?,i,/,4,i
COc1cc(C(=O)N2CCN(c3cc(Cl)ccc3Cl)CC2)cc(OC)c1OC,-4%,-6%,?,-12,-2,0.33µM*
CCCCN1C(=O)c2ccc(C(=O)Nc3ccc(C)c(S(=O)(=O)N(C)C)c3)cc2C1=O,-3%,-6%,12µM*,-16,-5,?
NC(=O)/C(=N\OC(=O)c1ccco1)c1nc(-c2ccc(Br)cc2)cs1,-2%,1%,9.2µM*,10,15,?
SMILES,A549 viability,Nrf2 inh,KB-V1 cytotox,Giardia killer,PI4K2A inh,KB-3-1 cytotox
CCN(CC)S(=O)(=O)c1cccc(NC(=O)CCNC(=O)c2ccc([N+](=O)[O-])cc2)c1,-8%,23µM*,i,-4,-1,i
O=[N+]([O-])c1ccc(Cl)c(/C=N/n2c(COc3ccccc3)n[nH]c2=S)c1,-5%,9%,16µM*,16,-10,i
O=C(CNc1cccc(S(=O)(=O)N2CCCC2)c1)Nc1cccc(Br)c1,-23%,21µM*,?,-1,2,?
O=C(CSc1ccccc1C(=O)O)NCc1ccccc1,11%,0%,i,3,-1,i
COc1cccc(C(=O)Nc2sc3c(c2C(=O)O)CCCC3)c1,?,5.8µM*,?,6,4,18µM*
CC(=O)c1ccc(OCC(=O)N2CCCCC2)cc1,/,/,/,/,-4,/
O=c1[nH]c(C2CCN(S(=O)(=O)c3ccccc3C(F)(F)F)CC2)nc2c1nnn2Cc1cccc(F)c1,?,23µM*,i,-7,3,i
Cc1ccc(C2CC(=O)C=C(Nc3ccc(Cl)cc3)C2)cc1 (configuration not stated),-17%,-25%,?,5,4,i
COc1ccc(S[C@]2(C(=O)N3CCOCC3)CC(=O)N(c3ccccc3)[C@@H]2c2ccc(OC)cc2)cc1,/,/,/,/,-4,/
CSc1ccc(/C=C/c2ccnc3ccccc23)cc1,/,/,i,/,/,?
CCC(C)Sc1nc2c(c(=O)[nH]c(=O)n2C)n1CC(O)COc1ccccc1C (configuration not stated),-1%,-24%,18µM*,0,-10,?
CCC(C(=O)NC1CCCC1)N(C(=O)Cn1nnc(-c2ccc(C)o2)n1)c1ccc(OC)cc1 (configuration not stated),7%,0%,?,-11,-3,i
CCn1c(=O)c([N+](=O)[O-])c(N2CCSCC2)c2ccccc21,-8%,16µM*,i,-22,-1,?
CC(C)NS(=O)(=O)c1ccc(OCC(=O)Nc2ccccc2F)cc1,-3%,-22%,i,7,-2,i
CCOC(=O)[C@]12CCCC3=C1N(CCC3)C(=O)[C@@H](CC(=O)NCCC(C)C)C2,/,/,/,/,-1,/
CCOc1ccc2nc(N(Cc3cccnc3)C(=O)c3cccs3)sc2c1,-2%,/,/,/,1,/
Cc1ccc(NC(=O)COC(=O)c2ccccc2F)cc1S(=O)(=O)N1CCCCC1,0%,0%,i,-3,-5,i
Clc1ccc(-c2nnc(-c3ccc(Br)cc3)c(N3CCSCC3)n2)cc1,5%,16%,i,-6,7,i
Cc1cccc(C)c1NC(=O)c1cc2c(=O)c3ccccc3oc2nc1C(F)(F)F,-3%,4%,2.1µM*,8,4,i
Cc1cccc(N2CCN(C(=O)CSCc3c(C)noc3C)CC2)c1C,-8%,1.8µM*,1.8µM*,-2,5,3.7µM*
COc1ccc(OC)c(CN2CCN(S(=O)(=O)c3ccccc3)CC2)c1,-3%,4%,i,18,-3,i
COc1ccc(Br)cc1S(=O)(=O)N1CCN=C1c1ccccc1,-3%,4%,/,4,7,/
